About 83,000 compounds went through this panel and 20% of them were active in at least one assay; those are over-represented in the sample as a whole.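 48-hour exposure, single concentration, 96-well plates; percent growth endpoint where 0 means no net growth. Active: below 10.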 A number with no mark means an inactive call. Active and inactive are the calls of the source.
Experiments:
Test in all cases: NCI-60 one-dose screen, 48 h (100 = growth as untreated, 0 = no growth, -100 = all killed)
Conditions in all cases: 10 µM unless noted
SR leukemia = tested on: SR leukemia
RPMI-8226 leukemia = tested on: RPMI-8226 leukemia
OVCAR-8 ovarian = tested on: OVCAR-8 ovarian
OVCAR-5 ovarian = tested on: OVCAR-5 ovarian
OVCAR-4 ovarian = tested on: OVCAR-4 ovarian
SK-OV-3 ovarian = tested on: SK-OV-3 ovarian
IGROV1 ovarian = tested on: IGROV1 ovarian
OVCAR-3 ovarian = tested on: OVCAR-3 ovarian
HS 578T breast = tested on: HS 578T breast
NCI/ADR-RES ovarian = tested on: NCI/ADR-RES ovarian
T-47D breast = tested on: T-47D breast
BT-549 breast = tested on: BT-549 breast
MDA-MB-435 melanoma = tested on: MDA-MB-435 melanoma
SW-620 colon = tested on: SW-620 colon
MCF7 breast = tested on: MCF7 breast
HCT-116 colon = tested on: HCT-116 colon
HCC-2998 colon = tested on: HCC-2998 colon
KM12 colon = tested on: KM12 colon

SMILES	growth (SR leukemia)	growth (RPMI-8226 leukemia)	growth (OVCAR-8 ovarian)	growth (OVCAR-5 ovarian)	growth (OVCAR-4 ovarian)	growth (SK-OV-3 ovarian)	growth (IGROV1 ovarian)	growth (OVCAR-3 ovarian)	growth (HS 578T breast)	growth (NCI/ADR-RES ovarian)	growth (T-47D breast)	growth (BT-549 breast)	growth (MDA-MB-435 melanoma)	growth (SW-620 colon)	growth (MCF7 breast)	growth (HCT-116 colon)	growth (HCC-2998 colon)	growth (KM12 colon)
CCCCCCCCCCCCCCCCCCOc1ccccc1CC(=O)OCC[N+]1(C)CCOCC1	50.7%	59.7%	41%	63.1%	60.5%	100%	-9.88% (active)	65.4%	55.1%	104%	84.9%	82.9%	82.4%	77.1%	79.8%	65.6%	71.8%	65.8%
COc1cc(C2C3=C(COC3=O)N(CCO)c3cc4c(cc32)OCCO4)cc(OC)c1OC (centres undefined)	1.09% (active)	21.9%	6.75% (active)	41.5%	24.9%	5.64% (active)	4.17% (active)	-55.6% (active)	-4.92% (active)	48.2%	67.2%	-4.33% (active)	-32.8% (active)	11.9%	11.2%	0.547% (active)	-0.511% (active)	-28.6% (active)
C#CCOc1ccc2ncnc(Nc3cccc(NC(=O)CCl)c3)c2c1	30.3%	64.2%	54.6%	104%	82.7%	113%	-37.7% (active)	51.3%	90.5%	90.8%	85.2%	68.6%	81.7%	33.5%	41.9%	22.9%	99.4%	71%
CN1CCN(CCCOC(=O)c2c3c(n4ccccc24)C(=O)c2ncccc2C3=O)CC1	-11.2% (active)	-0.22% (active)	4.94% (active)	-4.35% (active)	-11.6% (active)	-46.4% (active)	4.12% (active)	0.457% (active)	-1.51% (active)	2.37% (active)	47.6%	24.9%	-40.4% (active)	-57.2% (active)	-45.9% (active)	-29.5% (active)	29.9%	17.5%
COc1ccc(C(O)c2cc3c(N)c(C(=O)Nc4cccc(Cl)c4)sc3nc2C)cc1 (centres undefined)	13.2%	15.8%	13.5%	28.5%	50.7%	19%	24.5%	7.47% (active)	-8.06% (active)	13.2%	42.2%	38.3%	0.877% (active)	27.1%	15.1%	10.3%	-19.9% (active)	9.91% (active)
CCCCCCCCCCCCCCCCCCOc1ccccc1CC(=O)NCC[N+]1(C)CCOCC1	18.2%	-4.77% (active)	67.8%	26.3%	71.7%	81.2%	-67.2% (active)	67.3%	67.4%	103%	62.3%	39.8%	76%	79.2%	69%	61.8%	31.1%	5.07% (active)
C=CC(=O)NCCOc1cccc(Nc2cc(NCCCNC(=O)C3CCC3)c(Br)cn2)c1	-10.1% (active)	-22.8% (active)	4.84% (active)	2.75% (active)	-20.6% (active)	-54.4% (active)	2.28% (active)	-25.5% (active)	-18.4% (active)	39.5%	-10.5% (active)	-59.5% (active)	-1.47% (active)	2.26% (active)	1.91% (active)	4.97% (active)	-43.7% (active)	5.83% (active)
Cc1c(Cl)cccc1C(=O)Nc1nc2c(s1)CN(C(=O)Nc1cccc(C(F)(F)F)c1)CC2	13.5%	7.93% (active)	14.8%	37%	28.8%	34.1%	22.6%	-11.8% (active)	30.4%	-27.2% (active)	46%	33.6%	-22% (active)	33.4%	12.6%	13.3%	11.7%	14.5%

— PubChem BioAssay (NCI)
